The source made the active and inactive calls.
Experiments:
Albumin (Bos taurus) = Albumin (Bos taurus) (UniProt P02769); assay: compounds binding labelled BSA control protein – biochemical, small-molecule microarray, Alexa647 label, 635/667 nm fluorescence, artefact control for SMM control protein annotation, profiling panel (AID 1118); details: BSA-A647 binding, fluorescence 635 nm, higher = more signal;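 further: score merges 667 nm emission intensity and signal-to-noise per printed compound spot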
Chain of Albumin (Bos taurus) (P02769 whole entry, looked up): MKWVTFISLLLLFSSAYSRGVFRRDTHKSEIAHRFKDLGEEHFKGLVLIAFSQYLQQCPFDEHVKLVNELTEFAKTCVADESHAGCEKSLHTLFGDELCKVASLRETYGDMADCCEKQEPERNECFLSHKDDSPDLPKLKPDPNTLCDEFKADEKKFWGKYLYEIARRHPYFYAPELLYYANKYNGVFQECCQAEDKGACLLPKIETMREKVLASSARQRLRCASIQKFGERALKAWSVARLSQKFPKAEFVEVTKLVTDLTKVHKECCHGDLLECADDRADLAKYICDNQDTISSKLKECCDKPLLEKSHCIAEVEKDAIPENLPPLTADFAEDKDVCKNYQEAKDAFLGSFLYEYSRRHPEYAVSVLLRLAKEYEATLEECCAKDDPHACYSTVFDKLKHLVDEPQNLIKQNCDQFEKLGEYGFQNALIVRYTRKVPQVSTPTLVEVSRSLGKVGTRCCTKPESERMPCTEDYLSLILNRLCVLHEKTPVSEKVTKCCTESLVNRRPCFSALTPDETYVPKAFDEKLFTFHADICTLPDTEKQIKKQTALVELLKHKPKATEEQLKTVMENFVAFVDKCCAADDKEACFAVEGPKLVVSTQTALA

[1] = probe aXIP binding to arrayed compounds – biochemical, NeuroSMM set, 635/667 nm fluorescence, primary screen (AID 1119); details: small-molecule microarray, higher = more signal, called active from +8 up or from −8 down;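 further: probe is the protein aXip251-270 applied at 1 µg/mL to compound-printed slides; binding of probe to printed compounds measured as 667 nm fluorescence plus signal to noise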
[2] = probe aNOTCH3 binding on compound microarray – biochemical, small-molecule microarray, 635/667 nm fluorescence, primary screen (AID 1120); details: higher = more signal;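 further: probe is a biotin-tagged antibody raised against NOTCH3 rather than NOTCH3 protein; score merges spot fluorescence near 667 nm with spot signal to noise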
[3] = probe aNOTCH2 binding on compound microarray – biochemical, small-molecule microarray, 635/667 nm fluorescence, primary screen (AID 1121); details: higher = more signal;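 further: score merges feature fluorescence read at 667 nm with its signal to noise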
[4] = biological target: Carbonic anhydrase 2 (Homo sapiens) (UniProt P00918); assay: compounds binding carbonic anhydrase 2 – biochemical, small-molecule microarray, Alexa647-labelled CAII, profiling panel (AID 1122); details: CAII-A647 binding fluorescence, higher = more signal
[5] = COS7 lysate on small-molecule microarray, probe aHis, 635 nm (AID 1123); details: COS7 cell lysate, fluorescence, higher = more signal;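 further: z-score combines 667nm fluorescence intensity with signal-to-noise per printed compound spot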
[6] = probe aLAP1 signal on lysate-treated microarray – cell lysate, small-molecule microarray, COS7 lysate, primary screen (AID 1124); details: probe aLAP1, fluorescence, higher = more signal;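 further: lysate comes from COS7 cells expressing LAP1 and is applied at 0.3 µg/mL; score merges spot fluorescence near 667 nm with signal-to-noise over triplicate slides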
Sam68 (KHDRBS1) = assay: compounds binding KHDRBS1 protein – biochemical, small-molecule microarray, 635 nm fluorescence, primary screen (AID 1125); details: higher = more signal;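 further: score merges 667 nm channel intensity with signal to noise over triplicate slides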
[7] = system: Chordin-like protein 2 (CHRDL2); assay: compounds binding chordin-like 2 – biochemical, small-molecule microarray, 635 nm fluorescence, primary screen (AID 1126); details: fluorescence 635 nm, higher = more signal;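 further: printed compound slides probed with Chrdl2 protein at 4 µg/mL for 1 h at 4 C; score merges 667 nm emission intensity with signal to noise over three replicate slides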
[8] = biological target: Concanavalin-A (Canavalia ensiformis) (UniProt P02866); assay: compounds binding concanavalin A lectin – biochemical, small-molecule microarray, Alexa647 label, 635 nm, artefact control for SMM control protein annotation, primary screen (AID 1127); details: ConA-A647 binding fluorescence, higher = more signal;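 further: z combines 667 nm emission intensity with signal-to-noise across three replicate slides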
Chain of Concanavalin-A (Canavalia ensiformis) (P02866 whole entry, looked up): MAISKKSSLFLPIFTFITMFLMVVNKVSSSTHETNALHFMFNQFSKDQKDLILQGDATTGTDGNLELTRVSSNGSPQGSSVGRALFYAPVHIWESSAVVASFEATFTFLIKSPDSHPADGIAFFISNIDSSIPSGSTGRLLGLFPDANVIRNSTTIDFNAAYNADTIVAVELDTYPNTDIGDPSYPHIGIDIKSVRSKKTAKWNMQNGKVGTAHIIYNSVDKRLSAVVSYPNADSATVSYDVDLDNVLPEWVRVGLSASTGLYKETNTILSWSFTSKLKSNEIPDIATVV

[9] = compounds binding Alexa647 anti-His antibody – biochemical, small-molecule microarray, 635 nm fluorescence, artefact control for SMM control protein annotation, primary screen (AID 1128); details: higher = more signal;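 further: score merges feature fluorescence with signal-to-noise for each printed compound spot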
[10] = system: Human papillomavirus type 1a E7 protein (residues 1-88); assay: HPV1a E7 small-molecule binders, primary screen, biochemical, small-molecule microarray, residues 1-88, 635 nm (AID 1129); details: small-molecule microarray binding, fluorescence 635 nm; higher = more signal
[11] = biological target: Focal adhesion kinase 1 (Homo sapiens) (UniProt Q05397); assay: PTK2 protein binding on printed compound slides – biochemical, small-molecule microarray, 635/667 nm fluorescence, BSA, DTT, primary screen (AID 1130); details: 635 nm fluorescence, higher = more signal;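 further: composite of spot emission at 667 nm and signal to noise over triplicate slides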
Chain of Focal adhesion kinase 1 (Homo sapiens) (Q05397 whole entry, looked up): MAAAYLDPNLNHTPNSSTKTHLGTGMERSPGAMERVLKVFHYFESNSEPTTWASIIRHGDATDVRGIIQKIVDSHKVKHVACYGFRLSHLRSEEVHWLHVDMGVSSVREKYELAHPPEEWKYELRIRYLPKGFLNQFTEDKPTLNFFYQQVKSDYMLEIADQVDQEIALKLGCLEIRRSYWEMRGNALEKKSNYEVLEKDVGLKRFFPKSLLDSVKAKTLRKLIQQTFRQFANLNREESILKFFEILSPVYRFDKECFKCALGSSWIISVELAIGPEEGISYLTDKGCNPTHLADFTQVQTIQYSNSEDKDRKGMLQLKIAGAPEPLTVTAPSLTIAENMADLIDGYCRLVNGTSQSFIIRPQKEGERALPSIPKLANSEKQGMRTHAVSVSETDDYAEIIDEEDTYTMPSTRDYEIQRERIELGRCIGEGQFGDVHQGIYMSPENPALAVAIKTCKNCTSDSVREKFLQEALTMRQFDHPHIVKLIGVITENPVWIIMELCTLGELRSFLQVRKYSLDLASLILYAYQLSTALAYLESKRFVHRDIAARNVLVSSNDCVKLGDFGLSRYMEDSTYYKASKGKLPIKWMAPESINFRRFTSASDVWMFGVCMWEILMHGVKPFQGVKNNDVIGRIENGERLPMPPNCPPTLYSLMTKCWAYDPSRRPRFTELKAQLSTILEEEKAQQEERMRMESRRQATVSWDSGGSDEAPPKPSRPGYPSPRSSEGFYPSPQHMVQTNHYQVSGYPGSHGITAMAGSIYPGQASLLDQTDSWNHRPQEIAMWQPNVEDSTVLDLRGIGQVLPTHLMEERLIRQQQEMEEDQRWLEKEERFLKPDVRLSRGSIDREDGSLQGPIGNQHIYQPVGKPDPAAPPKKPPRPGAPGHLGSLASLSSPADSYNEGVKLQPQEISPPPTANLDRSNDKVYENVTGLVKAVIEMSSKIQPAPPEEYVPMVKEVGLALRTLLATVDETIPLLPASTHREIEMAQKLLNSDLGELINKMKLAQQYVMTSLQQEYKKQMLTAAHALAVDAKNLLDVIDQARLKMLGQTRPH

[12] = system: Fibrinogen (Alexa647-labelled); assay: Alexa647-fibrinogen binding to printed small molecules – biochemical, small-molecule microarray, 635/667 nm fluorescence, artefact control for SMM control-protein annotation, profiling panel (AID 1131); details: fibrinogen-A647 binding fluorescence, higher = more signal;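 further: z-score merges 667 nm fluorescence with per-spot signal-to-noise over triplicate slides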
[13] = biological target: Follistatin (Homo sapiens) (UniProt P19883); assay: FST protein binding to printed compounds – biochemical, small-molecule microarray, 635/667 nm fluorescence, primary screen (AID 1132); details: 635 nm fluorescence, higher = more signal
Chain of Follistatin (Homo sapiens) (P19883 whole entry, looked up): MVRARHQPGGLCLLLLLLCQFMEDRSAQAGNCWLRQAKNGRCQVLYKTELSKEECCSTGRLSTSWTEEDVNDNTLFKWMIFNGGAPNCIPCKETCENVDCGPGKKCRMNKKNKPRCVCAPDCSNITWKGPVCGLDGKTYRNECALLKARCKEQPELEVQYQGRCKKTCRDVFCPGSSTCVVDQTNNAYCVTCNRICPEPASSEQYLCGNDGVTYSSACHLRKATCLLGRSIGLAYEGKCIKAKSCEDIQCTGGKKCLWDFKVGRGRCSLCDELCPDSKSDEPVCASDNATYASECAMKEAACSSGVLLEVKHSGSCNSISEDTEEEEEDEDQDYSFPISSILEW

[14] = biological target: Fibroblast growth factor 2 (Homo sapiens) (UniProt P09038); assay: basic fibroblast growth factor binding to printed compounds – biochemical, small-molecule microarray, 635/667 nm fluorescence, primary screen (AID 1133); details: FGF2, fluorescence 635/667, higher = more signal
Chain of Fibroblast growth factor 2 (Homo sapiens) (P09038 whole entry, looked up): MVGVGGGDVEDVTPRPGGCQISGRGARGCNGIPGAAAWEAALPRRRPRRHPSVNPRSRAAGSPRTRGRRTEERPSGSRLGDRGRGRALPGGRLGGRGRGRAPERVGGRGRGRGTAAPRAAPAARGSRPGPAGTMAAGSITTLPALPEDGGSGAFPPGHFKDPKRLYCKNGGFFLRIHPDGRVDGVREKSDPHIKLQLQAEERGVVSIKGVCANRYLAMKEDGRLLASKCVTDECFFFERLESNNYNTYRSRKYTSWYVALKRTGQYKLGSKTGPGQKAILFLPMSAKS

[15] = JC-1 mitochondrial potential readout, lung cancer cells – cell-based, A549, JC-1 fluorescence, basal, 24 h, 100 nL, profiling panel (AID 1138); details: higher = more signal;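 further: A549 lung adenocarcinoma cells under basal conditions with no added stimulus; test concentration not given here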
Lefty1 = Lefty1 protein binding to printed compounds – biochemical, small-molecule microarray, 635/667 nm fluorescence, primary screen (AID 1139); details: fluorescence 635/667, higher = more signal
[16] = system: wheat germ agglutinin (Triticum aestivum), Alexa647-labelled; assay: Alexa647-WGA lectin binding to printed small molecules – biochemical, small-molecule microarray, 635/667 nm fluorescence, artefact control for SMM control-protein annotation, profiling panel (AID 1140); details: WGA-A647 binding, 635 nm fluorescence, higher = more signal;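 further: score merges 667 nm feature emission with signal to noise over triplicate slides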
[17] = biological target: Luciferin 4-monooxygenase (Photinus pyralis) (UniProt P08659); assay: inhibition of purified Photinus pyralis luciferase – biochemical, luminescence, purified enzyme, 2006 set, primary screen (AID 1141); details: purified firefly luciferase, SteadyGlo luminescence, 30 min; higher = more signal, called active from +8 up or from −8 down;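 further: cell-free assay with purified firefly luciferase at 100 ng per well in PBS; test concentration not given here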
Chain of Luciferin 4-monooxygenase (Photinus pyralis) (P08659 whole entry, looked up): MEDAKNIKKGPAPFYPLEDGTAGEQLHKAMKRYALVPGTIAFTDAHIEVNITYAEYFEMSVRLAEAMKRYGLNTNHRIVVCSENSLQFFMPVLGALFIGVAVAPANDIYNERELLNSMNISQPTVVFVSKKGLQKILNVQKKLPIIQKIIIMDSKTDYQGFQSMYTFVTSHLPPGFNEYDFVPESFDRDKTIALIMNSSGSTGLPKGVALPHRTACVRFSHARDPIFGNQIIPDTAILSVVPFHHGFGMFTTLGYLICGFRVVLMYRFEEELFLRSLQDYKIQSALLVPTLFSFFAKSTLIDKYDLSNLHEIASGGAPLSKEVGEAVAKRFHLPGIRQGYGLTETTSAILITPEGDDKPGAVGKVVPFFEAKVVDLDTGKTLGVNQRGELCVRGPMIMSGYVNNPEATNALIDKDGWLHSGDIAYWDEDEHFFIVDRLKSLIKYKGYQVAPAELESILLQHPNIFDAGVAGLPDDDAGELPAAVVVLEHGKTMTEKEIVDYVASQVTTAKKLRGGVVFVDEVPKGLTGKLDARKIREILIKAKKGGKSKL

Row | SMILES | composite z-score (Albumin (Bos taurus)) | composite Z-score [1] | composite z-score [2] | composite z-score [3] | composite z-score [4] | composite z-score [5] | composite z-score [6] | composite z-score (Sam68 (KHDRBS1)) | composite z-score [7] | composite z-score [8] | composite z-score [9] | composite z-score [10] | composite z-score [11] | composite z-score [12] | composite z-score [13] | composite z-score [14] | z-score [15] | composite z-score (Lefty1) | composite z-score [16] | z-score [17]
1 | COc1ccc(C(O)C2C=CC3C(=O)N(C)C(=O)C3N2Nc2ccc([N+](=O)[O-])cc2[N+](=O)[O-])cc1OCc1ccccc1 (stereo not given) | 0.747 | -0.213 (inactive) | 0.583 | 0.29 | 0.633 | 2.36 | 0.53 | 1.32 | -0.599 | 0.892 | 1.05 | 1.19 | 0.368 | 0.545 | 0.699 | -0.0627 | 0.552 | 0.0695 | 1.15 | 0.0945 (inactive)
2 | COCCOC(=O)N1C(=O)[C@@]2(c3cc(C#Cc4ccc(OC)cc4)ccc31)[C@H](C(=O)N1CCCCCCC1)[C@H]1C(=O)O[C@H](c3ccccc3)[C@H](c3ccccc3)N1[C@@H]2c1ccccc1OCCO | 0.768 | 4.24 (inactive) | 1.49 | 0.793 | 0.472 | 3 | 1.3 | 1.3 | 1.21 | 0.893 | 0.32 | 1.21 | 0.628 | 0.495 | 1.49 | 1.54 | -0.864 | 1.62 | 0.614 | 0.197 (inactive)
3 | COCC(=C=CC[C@@H](O)c1cccc(OCCO)c1)C[C@@H](O)COCc1ccccc1 | 0.809 | -1.85 (inactive) | 0.381 | 0.121 | 0.552 | 3.68 | 0.684 | 0.92 | -0.69 | 0.132 | 0.934 | 1.09 | 0.112 | -0.272 | 0.941 | -0.237 | 0.806 | -0.058 | 1.34 | -2.33 (inactive)
4 | CCCCNC(=O)c1ccc(C#C[Si](C)(C)C)c(OC(C)=O)c1 | -0.175 | 0.378 (inactive) | -0.0328 | -0.154 | -0.14 | 0.353 | 0.0462 | 0.469 | 0.782 | 0.0668 | 0.312 | 0.689 | 0.193 | 0.0903 | 0.389 | 0.326 | -1.35 | 0.479 | -0.0014 | 0.229 (inactive)
5 | C=CCC(OC(C)=O)[C@@H]1[C@@H](N(Cc2cccc3ccccc23)C(=O)c2cccc3ccccc23)c2cc(OCCCO)ccc2N1C(=O)Cc1ccc2ccccc2c1 (stereo not given in full) | -0.351 | -0.745 (inactive) | -0.128 | -0.147 | -0.272 | -0.331 | -0.397 | -0.0418 | 0.295 | -0.508 | 0.866 | -0.0855 | 0.119 | -0.438 | 0.832 | 0.448 | 0.169 | 0.093 | 0.457 | 1.06 (inactive)
6 | Cc1ccc(S[C@]2(C(=O)NCCCN(C)C)CC(=O)N(Cc3ccccc3Cl)[C@@H]2c2ccc(CO)cc2I)cc1 | -0.153 | 0.153 (inactive) | -0.136 | -0.142 | 0.815 | 0.429 | 0.0345 | -0.406 | -0.697 | -0.708 | -0.704 | -0.522 | 0.404 | -1.05 | -0.667 | -1.09 | 0.935 | -0.767 | 1.17 | -0.543 (inactive)

Reference: PubChem BioAssay
